Assay results: PubChem BioAssay (Tox21)
Results filed as inconclusive are left out. Entries that show only a call come without a potency. Active and inactive are the calls of the source. Calls follow the shape of the dose curve; as a rule, active = well fitted cell-killing curve with a large enough effect in the repeat runs; inconclusive = weak or mixed curves, or effect the other way; inactive = flat fitted curve, though single readings scatter.

Test: qHTS assay to identify small molecule agonists of the estrogen receptor beta (ER-beta) signaling pathway - cell viability counter screen (AID 1259380); also: nearly all actives have a fitted effect of over 30% in size
Conditions: ER-beta-bla HEK293T viability, CellTiter-Glo luminescence, 16 h; series mostly up to 92.4 µM
From the text: National Center for Advancing Translational Sciences [NCATS]
NIH Chemical Genomics Center [NCGC]
U.S. Environmental Protection Agency [EPA]
National Institutes of Environmental Health Sciences [NIEHS]
National Toxicology Program [NTP]
U.S. Food and Drug Administration [FDA]
Estrogen receptor (ER), a nuclear hormone receptor, plays an important role in development, metabolic homeostasis and reproduction. Two subtypes of ER, ER-alpha and ER-beta, have similar expression patterns with some uniqueness in both types. Endocrine disrupting chemicals (EDCs) and their interactions with steroid hormone receptors like ER causes disruption of normal endocrine function. To identify the compounds that activate ER signaling, an ER beta-UAS-bla GripTite cell line (Life Technologies, Madison, WI, USA) containing a beta-lactamase reporter gene under the control of an UAS response element was used to screen Tox21 10K compound library. The cytotoxicity of the Tox21 compound library against the ER-beta-bla cell line was tested in parallel by measuring the cell viability using CellTiter-Glo assay in the same wells.
Tox21 Assay Protocol Summary:
ER-beta-UAS-bla HEK293T cells were dispensed at 2,000 cells/5 uL of assay medium containing 2% charcoal stripped FBS per well into black wall/clear-bottom 1536-well plates using a Multidrop Combi (ThermoFisher Scientific, Waltham, MA) dispenser. After the assay plates were incubated at a 37C and 5% CO2 for 6 hr, 23 nL of compounds dissolved in DMSO, positive controls or DMSO only was transferred to the assay plate by a Pintool station (Kalypsys, San Diego, CA). The plates were incubated at 37C and 5% CO2 for 16 hr. Then 1 uL of LiveBLAzerTM B/G FRET substrate was added using a BioRAPTR FRD (Flying Reagent Dispenser, Aurora Discovery, San Diego, CA) and then the plates were incubated at room temperature for 2 hours, and fluorescence intensity was measured by an Envision plate reader (PerkinElmer, Shelton, CT). For cell viability readout that measures cytotoxicity, 4 uL/well of CellTiter-Glo reagent was added into the assay plates using a FRD. After 30 min incubation at room temperature, the luminescence intensity in the plates was measured using a ViewLux (PerkinElmer) plate reader.
Potency is read from the fitted curve at half-maximal effect.

SMILES | Potency | activity change, negative = cytotoxicity
O[C@@H](c1cc(C(F)(F)F)nc2c(C(F)(F)F)cccc12)[C@H]1CCCCN1 | 21.1 µM (active) | 
CCOC(=O)CC(C)O (stereo not given) | inactive | 
Cc1c(-c2ccc(O)cc2)n(Cc2ccc(OCCN3CCCCCC3)cc2)c2ccc(O)cc12 | 29.8 µM (active) | 
CCNc1nc(NC(C)CC)nc(OC)n1 (stereo not given) | inactive | 
CCCCCCCCCC(=O)N(C)C | inactive | 
CCCSS/C(CCO)=C(\C)N(C=O)Cc1cnc(C)nc1N | 26.6 µM (active) | 
Oc1c(Br)cc(Br)c2cccnc12 | 1.19 µM (active) | 
O=C(Nc1ccc(Cl)c(Cl)c1)c1cc(Cl)cc(Cl)c1O | 21.7 µM (active) | 
COc1ccccc1OCCNCC(O)COc1cccc2[nH]c3ccccc3c12 (stereo not given) | 9.44 µM (active) | 
C=C1C(C)(C)[C@@]2(Cl)C(Cl)[C@]1(Cl)C(Cl)(Cl)C2(Cl)Cl (stereo not given in full) | 60 µM (active) | 
C/C=C/C(=O)C1=C(C)CCCC1(C)C | inactive | 
CCc1ccc(C)nc1 | inactive | 
O=C1c2c(O)ccc(O)c2C(=O)c2c(NCCNCCO)ccc(NCCNCCO)c21 | inactive | 
CCCCCCCCCCCC(=O)N(CC)CC | inactive | 
CC(C)=CCCC(C)O (stereo not given) | inactive | 
C(=C/c1ccccc1)/c1ccccc1 | inactive | 
CCC(C)(C)c1cc(O)c(C(C)(C)CC)cc1O | 61.1 µM (active) | 
O=CC1CC1 | inactive | 
CCCCCCCCCCCCCCNCCO | 26.6 µM (active) | 
O=C1c2c(O)ccc([N+](=O)[O-])c2C(=O)c2c([N+](=O)[O-])ccc(O)c21 | 15.2 µM (active) | 

SMILES | Potency | activity change, negative = cytotoxicity
O=S(O)O |  | -0.0055% [at 19 µM] (inactive)
CC1(C)C(=O)N(Br)C(=O)N1Br | inactive | 
O=C(O)CC(=O)O | inactive | 
CCCCCCS | inactive | 
CCCCC(CC)COC(=O)c1ccc(O)cc1 (stereo not given) | 61.1 µM (active) | 
Cc1cc(Nc2ccc(O)cc2)ccc1N | 27.2 µM (active) | 
CN1[C@@H]2CC[C@H]1CC(OC(=O)C(CO)c1ccccc1)C2 (stereo not given in full) | 68.5 µM (active) | 
C=CC(=C)CCC=C(C)C | inactive | 
[O]=[Zr] | inactive | 
CCc1cccc(C)c1 | inactive | 
CC(C)(C)CC(C)(C)c1ccccc1O | 43.5 µM (active) | 
CCN=C1C=CC(=C(c2ccc(N(CC)CC)cc2)c2ccc(N(CC)CC)cc2)c2ccccc21 | 27.1 µM (active) | 
Clc1nc2ccccc2s1 | inactive | 
CC(=O)Nc1ccc(O)cc1 | inactive | 
COc1cc(C(C)C)c2c(c1)S(=O)(=O)N(COc1cc(=O)n3cccc(OCCN4CCCCC4)c3n1)C2=O |  | -6.94% [at 19 µM] (inactive)
Oc1ccc(-c2ccccc2)c(Cl)c1 | 27.3 µM (active) | 
CCCC(C)CCC(C)=O (stereo not given) | inactive | 
O=C(O)c1cccc(Cl)n1 | inactive | 
COc1cc(C(=O)NS(=O)(=O)c2ccccc2C)ccc1Cc1cn(C)c2ccc(NC(=O)OC3CCCC3)cc12 | 13.3 µM (active) | 
CC(C)=CC1CC(C)CCO1 (stereo not given) | inactive | 
